The nature of experiment [1]: NCI Yeast Anticancer Drug Screen. Data for the rad50 strain (AID 155).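 Further: 0% = growth of vehicle-only cultures of the same strain.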 The conditions noted are these: S. cerevisiae rad50 strain growth inhibition, hits give high values. Summed up:
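A DNA repair-deficient yeast mutant serves as the test organism; compound-induced growth inhibition is calculated against vehicle-treated cells.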

The nature of experiment [2]: NCI Yeast Anticancer Drug Screen. Data for the mec2-1 strain (AID 157). To be noted: S. cerevisiae mec2-1 strain, hits give high values. In a few lines: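 Vehicle-treated cultures served as reference for growth inhibition of compound-exposed mec2-1 yeast.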
A short description of experiment [3]: NCI Yeast Anticancer Drug Screen. Data for the sgs1 mgt1 strain (AID 161).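 Further: 0% = growth of cultures given vehicle only.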 To be noted: S. cerevisiae sgs1 mgt1 strain, hits give high values. Summed up: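 Test agents were incubated with a DNA-repair-mutant yeast strain. Growth was then read and compared against vehicle-treated controls.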
The nature of experiment [4]: NCI Yeast Anticancer Drug Screen. Data for the cln2 rad14 strain (AID 165).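 Further: 0% = growth equal to vehicle treated cultures.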 The conditions noted are these: S. cerevisiae cln2 rad14 strain, hits give high values. In a few lines:
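Each compound was tested on cln2 rad14 yeast. Inhibition of growth was calculated against vehicle-exposed controls.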

Experiment [5] in a line: NCI Yeast Anticancer Drug Screen. Data for the bub3 strain (AID 167). The conditions noted are these: S. cerevisiae bub3 mutant strain, hits give high values. Summed up: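 Inhibition values come from growth of compound-treated mutant yeast normalised to vehicle-treated controls.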
Experiment [6] can be described thus: NCI Yeast Anticancer Drug Screen. Data for the mlh1 rad18 strain (AID 175). To be noted: S. cerevisiae mlh1 rad18 strain growth inhibition, hits give high values. Summed up:
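Vehicle-treated cultures served as the reference for growth inhibition in a yeast strain carrying DNA damage repair alterations exposed to each compound.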

The mark [7] stands for this setting: at 5.0 µM (retest, dose inferred, filed as 0.5).
Setting [8] is: at 50.0 µM (retest, dose inferred, filed as 5.0).

The panel holds about 79,000 compounds, 15% with a hit somewhere; the sample as a whole holds those more often. Unmarked numbers belong to inactive results. The source made the active and inactive calls. No stated cut-off is given here; in the data, active means growth inhibition above about 70%; inactive means the rest.

On to `CCCCCCCCCCCCCCCCC1CCc2ccccc21` (stereo not given), for which the growth inhibition was 4% in experiment [1] (setting [7]); 4% in experiment [1] (setting [8]); 56.8% in experiment [1] (at 50.0 µM); -2% in experiment [2] (setting [7]); -6% in experiment [2] (setting [8]); 64.3% in experiment [2] (at 50.0 µM). Besides, the growth inhibition in experiment [3] (setting [7]) is 11%; in experiment [3] (setting [8]), 13%; in experiment [3] (at 50.0 µM) it was 79.4% (active); in experiment [4] (setting [7]), 23%; in experiment [4] (setting [8]), 28%; in experiment [4] (at 50.0 µM), 89.8% (active). Besides, the growth inhibition in experiment [5] (setting [7]) is 38%; in experiment [5] (setting [8]) it was 39%; in experiment [5] (at 50.0 µM) it was 75.8% (active); in experiment [6] (setting [7]) it was -2%; in experiment [6] (setting [8]), 11%; in experiment [6] (at 50.0 µM), 86% (active).
Consider `CC(CCNCCC#N)CC(C)(C)C` (stereo not given), for which the growth inhibition in experiment [1] (setting [7]) is 6%; in experiment [1] (setting [8]) it was 66%; in experiment [1] (at 50.0 µM) it was 76.9% (active); in experiment [2] (setting [7]), -4%; in experiment [2] (setting [8]), 32%; in experiment [2] (at 50.0 µM), 47.8%. Moreover, the growth inhibition is 9% in experiment [3] (setting [7]); 43% in experiment [3] (setting [8]); 86.2% (active) in experiment [3] (at 50.0 µM); 7% in experiment [4] (setting [7]); 33% in experiment [4] (setting [8]); 48.5% in experiment [4] (at 50.0 µM). For the same compound, the growth inhibition in experiment [5] (setting [7]) is 7%; in experiment [5] (setting [8]), 47%; in experiment [5] (at 50.0 µM), 63%; in experiment [6] (setting [7]) it was 12%; in experiment [6] (setting [8]), 66%; in experiment [6] (at 50.0 µM), 68.8%.
Regarding `COc1ccc(C(=O)C(CCC(=O)/C=C/c2ccccc2)S(C)(=O)=O)cc1` (stereo not given), the growth inhibition is 8% in experiment [1] (setting [7]); 10% in experiment [1] (setting [8]); 9.25% in experiment [1] (at 50.0 µM); -12% in experiment [2] (setting [7]); 15% in experiment [2] (setting [8]); 3.5% in experiment [2] (at 50.0 µM). For the same compound, the growth inhibition in experiment [3] (setting [7]) was 5%; in experiment [3] (setting [8]) it was 13%; in experiment [3] (at 50.0 µM) it was 17.2%; in experiment [4] (setting [7]) it was 2%; in experiment [4] (setting [8]) it was -8%; in experiment [4] (at 50.0 µM) it was 39.9%. The growth inhibition is -7% in experiment [5] (setting [7]); 6% in experiment [5] (setting [8]); 0.7% in experiment [5] (at 50.0 µM); 0% in experiment [6] (setting [7]); -5% in experiment [6] (setting [8]); 2.4% in experiment [6] (at 50.0 µM).
On to `CC1CN(CC(O)c2ccc(Br)cc2)CC(C)O1` (stereo not given), for which the growth inhibition is 13% in experiment [1] (setting [7]); 30% in experiment [1] (setting [8]); 58.5% in experiment [1] (at 50.0 µM); 6% in experiment [2] (setting [7]); 28% in experiment [2] (setting [8]); 34.2% in experiment [2] (at 50.0 µM). Also, the growth inhibition in experiment [3] (setting [7]) was 8%; in experiment [3] (setting [8]) it was 56%; in experiment [3] (at 50.0 µM), 66.5%; in experiment [4] (setting [7]), 8%; in experiment [4] (setting [8]), 46%; in experiment [4] (at 50.0 µM), 68.7%. In addition, the growth inhibition in experiment [5] (setting [7]) is 12%; in experiment [5] (setting [8]), 48%; in experiment [5] (at 50.0 µM), 54.6%; in experiment [6] (setting [7]), 29%; in experiment [6] (setting [8]), 61%; in experiment [6] (at 50.0 µM), 41.8%.
Consider `CCc1c(Nc2ccccc2C)[nH]c(N)nc1=S`, for which the growth inhibition was -2% in experiment [1] (setting [7]); -32% in experiment [1] (setting [8]); -6.6% in experiment [1] (at 50.0 µM); -2% in experiment [2] (setting [7]); -7% in experiment [2] (setting [8]); 5.35% in experiment [2] (at 50.0 µM). Besides, the growth inhibition in experiment [3] (setting [7]) is -1%; in experiment [3] (setting [8]), -7%; in experiment [3] (at 50.0 µM) it was 12.4%; in experiment [4] (setting [7]), -7%; in experiment [4] (setting [8]) it was -15%; in experiment [4] (at 50.0 µM) it was -7%. In addition, the growth inhibition was -4% in experiment [5] (setting [7]); 8% in experiment [5] (setting [8]); 77.2% (active) in experiment [5] (at 50.0 µM); -1% in experiment [6] (setting [7]); -7% in experiment [6] (setting [8]); -12.4% in experiment [6] (at 50.0 µM).
For `O=C(C(Oc1ccc(Cl)cc1)Oc1ccc(Cl)cc1)N(O)c1ccccc1OCc1ccccc1`, the growth inhibition was 14% in experiment [1] (setting [7]); 49% in experiment [1] (setting [8]); 66.8% in experiment [1] (at 50.0 µM); 3% in experiment [2] (setting [7]); 39% in experiment [2] (setting [8]); 63% in experiment [2] (at 50.0 µM). Also, the growth inhibition in experiment [3] (setting [7]) was 18%; in experiment [3] (setting [8]) it was 45%; in experiment [3] (at 50.0 µM) it was 69.5%; in experiment [4] (setting [7]) it was -13%; in experiment [4] (setting [8]), 49%; in experiment [4] (at 50.0 µM), 53.6%. Also, the growth inhibition in experiment [5] (setting [7]) was 6%; in experiment [5] (setting [8]) it was 57%; in experiment [5] (at 50.0 µM), 47.9%; in experiment [6] (setting [7]), 11%; in experiment [6] (setting [8]) it was 45%; in experiment [6] (at 50.0 µM), 71.5% (active).
On to `Cc1c(C)c2cc3c(=O)ccoc3c(C)c2oc1=O`, for which the growth inhibition in experiment [1] (setting [7]) was 32%; in experiment [1] (setting [8]), 76% (active); in experiment [1] (at 50.0 µM) it was 48.1%; in experiment [2] (setting [7]), 1%; in experiment [2] (setting [8]), 38%; in experiment [2] (at 50.0 µM) it was 19.6%. Moreover, the growth inhibition was -11% in experiment [3] (setting [7]); 21% in experiment [3] (setting [8]); 30.5% in experiment [3] (at 50.0 µM); 8% in experiment [4] (setting [7]); 45% in experiment [4] (setting [8]); 42% in experiment [4] (at 50.0 µM). The growth inhibition in experiment [5] (setting [7]) is -1%; in experiment [5] (setting [8]), 52%; in experiment [5] (at 50.0 µM), 30.4%; in experiment [6] (setting [7]), -11%; in experiment [6] (setting [8]) it was 68%; in experiment [6] (at 50.0 µM), 69.6%.
For the compound `Cc1c(Cl)nc(-c2ccccc2)nc1C(=O)CCl`, the growth inhibition in experiment [1] (setting [7]) is 43%; in experiment [1] (setting [8]) it was 78% (active); in experiment [1] (at 50.0 µM) it was 22.1%; in experiment [2] (setting [7]) it was 67%; in experiment [2] (setting [8]) it was 91% (active); in experiment [2] (at 50.0 µM), -0.1%. Further, the growth inhibition in experiment [3] (setting [7]) is 90% (active); in experiment [3] (setting [8]) it was 93% (active); in experiment [3] (at 50.0 µM), 70.5% (active); in experiment [4] (setting [7]), 22%; in experiment [4] (setting [8]) it was 66%; in experiment [4] (at 50.0 µM), 9.45%. Also, the growth inhibition was 38% in experiment [5] (setting [7]); 86% (active) in experiment [5] (setting [8]); -34.3% in experiment [5] (at 50.0 µM); 65% in experiment [6] (setting [7]); 89% (active) in experiment [6] (setting [8]); 4.5% in experiment [6] (at 50.0 µM).
For `COC(=O)c1cc(-c2ccccc2)[nH]c(=O)c1C#N`, the growth inhibition was -8% in experiment [1] (setting [7]); -32% in experiment [1] (setting [8]); 44.5% in experiment [1] (at 50.0 µM); -18% in experiment [2] (setting [7]); -15% in experiment [2] (setting [8]); 5.25% in experiment [2] (at 50.0 µM). Also, the growth inhibition in experiment [3] (setting [7]) was -5%; in experiment [3] (setting [8]) it was -16%; in experiment [3] (at 50.0 µM), 75.8% (active); in experiment [4] (setting [7]), -36%; in experiment [4] (setting [8]) it was -21%; in experiment [4] (at 50.0 µM), 22.6%. Also, the growth inhibition in experiment [5] (setting [7]) was -24%; in experiment [5] (setting [8]), -23%; in experiment [5] (at 50.0 µM) it was -24.7%; in experiment [6] (setting [7]) it was 0%; in experiment [6] (setting [8]) it was -21%; in experiment [6] (at 50.0 µM), 52%.
Turning to `O=C(/C=C/c1cccc(Cl)c1)c1ccccc1`, the growth inhibition is 16% in experiment [1] (setting [7]); 98% (active) in experiment [1] (setting [8]); 95.7% (active) in experiment [1] (at 50.0 µM); -9% in experiment [2] (setting [7]); 99% (active) in experiment [2] (setting [8]); 95.5% (active) in experiment [2] (at 50.0 µM). The growth inhibition is 7% in experiment [3] (setting [7]); 99% (active) in experiment [3] (setting [8]); 98% (active) in experiment [3] (at 50.0 µM); 5% in experiment [4] (setting [7]); 52% in experiment [4] (setting [8]); 12.9% in experiment [4] (at 50.0 µM). The growth inhibition in experiment [5] (setting [7]) was -30%; in experiment [5] (setting [8]), 98% (active); in experiment [5] (at 50.0 µM), 95.2% (active); in experiment [6] (setting [7]), 10%; in experiment [6] (setting [8]), 96% (active); in experiment [6] (at 50.0 µM), 99.4% (active).
